# Among all 69,000 compounds or so, about 8,600 (12%) showed an effect of 50% or more. Many of the other results were omitted from the sample, so strong results are more common in it than they were.
# Tested on: Plasmodium berghei
# Assay: Screen against P. berghei liver stage (PbLuc), transformed with Luciferase, at 10uM
# Format: functional, HepG2
# Details: tested at 10 uM
row,SMILES,INHIBITION [%]
1,FC(F)(F)c1cccc(CNc2nccc(C(F)(F)F)n2)c1,-24.2
2,CC(C)N(C)C(=O)C1=NOC2(CCN(C(=O)c3ccncc3)C2)C1 (configuration not stated),3.47
3,O=C1CN(c2ccc(CNC(=O)Nc3nnc(C4CC4)s3)cc2)CCN1,59.6
4,CCS(=O)(=O)N1CCc2c(CN3CCOCC3)cncc2C1,92.1
5,Cc1cc(C)c(S(N)(=O)=O)cc1C(=O)NCC1Cc2ccccc2O1 (configuration not stated),-9.82
6,O=C(c1ccsc1)N1CCO[C@@H]2CN(Cc3ccccn3)CC[C@@H]2C1,-31.3
7,Cc1cccc(CN2CCC3(CC2)NC(=O)CC3c2ccccc2)n1 (configuration not stated),37.1
8,CCCOc1cc(C)ccc1NC(=O)N(C)Cc1cnn(C)c1,38.5
9,c1ccc(-c2cccc(N3CCC(NCCc4cscn4)CC3)c2)cc1,69.9
10,Cc1ccc(CN2CC[C@H](c3nc4cccc(C(N)=O)c4[nH]3)C2)cc1,59.2
11,Cc1ccccc1N1CCCN(C(=O)CCc2cccnc2)CC1,59.2
12,Cc1cc(C)cc(N2CCN(Cc3cccnc3)CC2=O)c1,41.5
13,Cc1[nH]c2c(C)ccc(C)c2c1CC(=O)NCC(O)c1cccnc1 (configuration not stated),76.5
14,Cc1nc(-c2ccccc2C(=O)O)cc(C2CCN(C(C)C)C2)n1 (configuration not stated),24.8
15,CNc1cc(C2CCCN(C(=O)c3ccc(=O)[nH]n3)C2)ccn1 (configuration not stated),15.5
16,CCS(=O)(=O)NCCN(CCO)C1CCc2ccccc21 (configuration not stated),29.4
17,c1ccc(OCC2CC3(CCN(c4ncccn4)CC3)CO2)nc1 (configuration not stated),-34
18,CSCCC1c2nc[nH]c2CCN1Cc1[nH]c2ccc(F)cc2c1C (configuration not stated),17.9
19,NS(=O)(=O)c1cnc(NCC2(c3ccccc3)CCC2)s1,9.37
20,Cc1ccc2c(c1)C(=O)CC1(CCN(Cc3ccccc3)CC1)O2,-13.2
21,CCN(CC(=O)NC(C)C)S(=O)(=O)N1CCCCCC1,-12.6
22,CN(C)c1ccc(C(=O)NCCCNc2ccc(C(F)(F)F)cn2)cc1,38.95
23,O=C(CCn1cccn1)N1CCC(c2nnc(-c3ccsc3)o2)CC1,5.86
24,CCCN(C)C(=O)c1cc(S(=O)(=O)NCC)ccc1C,16.6
25,CCNC(=O)[C@@H]1C[C@@H](NC(=O)CSC)CN1Cc1ccncc1,29.6
26,CC1(C)CNC(=O)c2nc(CCN3CCOCC3)[nH]c2C1,-13

row,SMILES,INHIBITION [%]
1,CCOc1cccc(C(=O)N2C[C@@H]3CC[C@H]2CN(C(=O)C2CCC2)C3)c1,27.6
2,CCc1nc(C)c(CN2CCOC(Cc3ccccc3Cl)C2)[nH]1 (configuration not stated),24.2
3,CCC(=O)NC1CCN(c2cccc(OC(F)(F)F)c2)C1=O (configuration not stated),40.6
4,Cc1nc(NC(=O)N[C@H](CO)c2ccccc2)sc1C,7.3
5,COCc1ccc(C(=O)N2CC[C@H](O)[C@@H](n3ccnc3)CC2)cc1,-6.3
6,Cc1ccc(OCCN(C)Cc2nc3c(cnn3C)c(=O)[nH]2)cc1,23.7
7,O=C([C@H]1CC[C@@H]2[C@@H](CCN2C2CCCCC2)O1)N1CCOCC1,20.6
8,CN(C)CCn1ccnc1C1CCN(c2cc(N)nc(N)n2)CC1,50.5
9,COc1ccc(C)cc1NC(=O)Nc1cnc(O)nc1O,0.29
10,COC1CC2(CCN(Cc3ccc4c(c3)OCO4)CC2)C1,37.4
11,CCC1CCCCN1CCNC(=O)N1CCN(Cc2ccon2)CC1 (configuration not stated),50.8
12,CCS(=O)(=O)N1CCc2c(COCc3ccncc3)cncc2C1,66.6
13,O=c1oc(-c2ccc(F)cc2)nn1CN1CCN(C2CCCC2)CC1,29.4
14,CCn1cc(C(=O)Nc2cc(C)ccc2C)cn1,3.04
15,COCCN1CCC2(CC1)CN(CCn1cccn1)C(=O)CO2,23.3
16,Cc1nc(C)n(CC2CCCN2Cc2coc(-c3cccs3)n2)n1 (configuration not stated),22.6
17,CCOc1ncccc1NC(=O)NC1CCN(c2ncccn2)CC1,-19.9
18,COc1ccc(C[C@H]2CN(C(=O)c3cnoc3)CC[C@@H]2OC)cc1,-50.4
19,CC(Cn1cccn1)NC(=O)NCc1ccoc1 (configuration not stated),15.6
20,Cc1nn(CC(C)C)c(N(C)C)c1CNCc1ccccc1CO,-21.8
21,CCC(NC1CSCCSC1)c1ccc(S(C)(=O)=O)cc1 (configuration not stated),29.4
22,N#Cc1ccc(Oc2cc(F)c(CN3CCCC3)c(F)c2)nc1,26
23,COc1cc(F)ccc1-c1cc(N)ccn1,49.6
24,Cc1ccc(S(=O)(=O)N2CSCC2C(=O)NCC(F)(F)F)cc1C (configuration not stated),-27.9
25,Cn1cc(CN2CCO[C@@H]3CN(C4CCCC4)C[C@@H]3C2)cn1,41.2
26,Cc1cccc(CN2CC[C@@H]3[C@@H]2CCN3C(=O)c2cnoc2C)n1,-17
